# Bioassay records deposited in PubChem BioAssay by several laboratories.
# Most compounds without a hit are left out; they make up all but 4% or so of the library.
# Jurkat NFkB inh: inhibitors of induced NF-kB luciferase reporter, primary screen, TCR NF-kB activation inhibitor project, cell-based, luminescence, uHTS; Jurkat, PMA/ionomycin-induced NF-kB luciferase reporter; inhibition, % at 4 µM; 330,000 tested, 0.53% active; AID 435003, 2010; in the data active = inhibition above about 50%
# Beta apoptosis: inhibitors of cytokine-induced beta cell apoptosis, primary screen, luminescence | INS-1E cytokine-induced death, ATP luminescence, 48 h; percent of positive-control rescue, neutral wells zero | protection from apoptosis, % (concentration not given with the values) | 300,000 tested, 0.8% active | AID 435005, 2010;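 active = Every replicate reaches about 75%, or at least half do and their mean reaches it too, limit read from the data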;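 also: 0% = cytokine-treated negative control wells and 100% = positive control rescue; higher means more ATP so stronger rescue from cytokine killing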
# Gli-Sufu block: Gli-Sufu pathway antagonists, primary screen, luciferase luminescence, Sufu-KO-LIGHT cells, uHTS; Sufu-KO-LIGHT fibroblasts, Gli luciferase reporter luminescence; 340,000 tested, 0.74% active; inhibition, % at 5 µM;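 active = inhibition above about 55%, limit read from the data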;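 also: 0% = DMSO-treated cells and 100% = wells with medium but no cells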
# Mdm2-MdmX inh: inhibitors of human Mdm2-MdmX association, primary screen, cell-based, luminescence, split luciferase, SaOS-2, uHTS; Protein Mdm4 (Homo sapiens) + E3 ubiquitin-protein ligase Mdm2 (Homo sapiens), …; SaOS-2 split-luciferase Mdm2/MdmX complementation; inhibition, % at 8 µM; 330,000 tested, 3% active; AID 485346, 2010;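 active = inhibition of at least 50% at 8 µM in the primary screen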
# Target sequence (O15151 whole entry, looked up): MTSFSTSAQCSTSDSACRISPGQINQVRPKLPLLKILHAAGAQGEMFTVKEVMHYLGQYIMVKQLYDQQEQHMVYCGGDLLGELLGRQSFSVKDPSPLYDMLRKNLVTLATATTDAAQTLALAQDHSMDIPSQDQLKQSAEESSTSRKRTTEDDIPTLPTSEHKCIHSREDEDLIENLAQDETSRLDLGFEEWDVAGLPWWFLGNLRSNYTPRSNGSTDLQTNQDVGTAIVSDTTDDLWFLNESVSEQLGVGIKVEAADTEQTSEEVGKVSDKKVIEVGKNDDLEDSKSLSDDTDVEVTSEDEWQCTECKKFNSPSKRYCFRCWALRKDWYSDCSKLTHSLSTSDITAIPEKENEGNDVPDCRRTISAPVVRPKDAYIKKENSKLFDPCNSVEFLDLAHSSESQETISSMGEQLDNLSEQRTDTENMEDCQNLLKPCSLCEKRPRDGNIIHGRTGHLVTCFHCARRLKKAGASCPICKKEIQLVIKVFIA
# Target sequence (Q00987 whole entry, looked up): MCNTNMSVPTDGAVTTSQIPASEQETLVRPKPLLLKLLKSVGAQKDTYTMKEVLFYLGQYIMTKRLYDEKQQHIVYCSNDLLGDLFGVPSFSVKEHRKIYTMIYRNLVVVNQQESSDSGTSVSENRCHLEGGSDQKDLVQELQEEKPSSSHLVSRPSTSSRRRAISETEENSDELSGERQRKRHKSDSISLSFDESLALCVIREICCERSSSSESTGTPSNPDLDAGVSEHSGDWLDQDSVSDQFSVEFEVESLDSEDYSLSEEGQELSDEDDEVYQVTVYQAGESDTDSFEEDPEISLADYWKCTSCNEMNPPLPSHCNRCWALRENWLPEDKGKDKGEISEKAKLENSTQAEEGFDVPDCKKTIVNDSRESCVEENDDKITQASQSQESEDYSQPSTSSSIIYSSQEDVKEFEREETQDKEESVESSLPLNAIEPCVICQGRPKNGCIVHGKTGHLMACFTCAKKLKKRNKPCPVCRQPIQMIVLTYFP
# 697 NFkB inh: inhibitors of PMA/ionomycin-induced NF-kB reporter, 697 cells, primary screen, B-cell NF-kB inhibitor project, cell-based, luminescence, uHTS | 330,000 tested, 0.33% active | inhibition, % at 4 µM | 697 B-cell NF-kB luciferase reporter, 16 h; in the data active = inhibition above about 35%
# Gli-Sufu confirm: Gli-SUFU pathway antagonists, confirmation, single concentration, luciferase luminescence, Sufu-KO-LIGHT cells | shares compounds with Gli-Sufu block | Gli luciferase reporter | inhibition, % at 5 µM | 2,500 tested, 40% active;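 active = mean inhibition at 5 µM reaching about 45%, limit read from the data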;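 also: plate controls were DMSO-treated cells for no effect and wells lacking cells for full effect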
# Gli cytotox: cytotoxicity in Sufu-KO-LIGHT cells, confirmation, cytotoxicity control for Gli-SUFU antagonist project, cell-based, ATP luminescence, single concentration | 2,500 tested, 32% active | shares compounds with Gli-Sufu block | AID 651994, 2013 | cytotoxicity, % at 5 µM;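 active = mean cytotoxicity at 5 µM above about 25%, limit read from the data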;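 also: cells exposed to compound overnight for roughly 16 to 18 hours; plate controls were DMSO wells with cells for no effect and medium without cells for full effect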
# Wnt3a cs: Wnt3a reporter signal inhibition, confirmation, counter-screen for Gli-SUFU antagonist project, Wnt-LIGHT cells, luminescence, single concentration; shares compounds with Gli-Sufu block; Wnt3a-driven luciferase reporter; inhibition, % at 6.25 µM; 2,500 tested, 20% active;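 active = mean inhibition above about 25%, limit read from the data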
# The depositor's hits bear a star; . = not tested or not shown.
SMILES,Jurkat NFkB inh,Beta apoptosis,Gli-Sufu block,Mdm2-MdmX inh,697 NFkB inh,Gli-Sufu confirm,Gli cytotox,Wnt3a cs
O=C(c1ccc(=O)[nH]c1)N1CCN(S(=O)(=O)c2ccccc2)CC1,-2,.,2,23,9,.,.,.
Cc1ccc(S(N)(=O)=O)cc1NC(=O)/C=C/c1ccc2c(c1)OCO2,0,-5,-10,11,10,.,.,.
CCn1cc(CNC(=O)C2CCC(=O)N(Cc3ccccc3F)C2)cn1 (centres undefined),-19,-5,51,-6,-6,21,-2,15
COc1ccc(CN2C(=O)Cc3c2nc(N)c2c(N)nc(N4CCCCC4)c(C#N)c32)cc1,-1,-1,.,-6,-25,.,.,.
CS(=O)(=O)N(CC(=O)Nc1ccccc1Sc1ccccc1)c1ccc(F)cc1,-27,1,65*,14,-17,28,6,-5
Cc1cc(C)cc(Cn2ncc(Cl)c(Cl)c2=O)c1,.,-4,5,.,.,.,.,.
O=C(Oc1c(Cl)cc(Cl)c2cccnc12)N1CCCCC1,6,1,-15,0,13,.,.,.
O=C(c1cnc2ccccc2n1)N1CCN(c2ccc(C(F)(F)F)cn2)CC1,4,-5,3,3,8,.,.,.
O=C(CSC1=NCCS1)Nc1ccc2ccccc2c1,-24,2,-4,-17,0,.,.,.
C/C(CC(=O)NCc1ccccc1Cl)=N/NC(=O)c1ccccn1,0,-5,-10,-15,-4,.,.,.
Cc1cc(=O)oc2cc(OCC3CC(c4ccc(N(C)C)cc4)=NO3)ccc12 (centres undefined),0,0,99*,21,6,0,17,-71
CCn1c(=NC(=O)CS(=O)(=O)c2ccccc2)sc2cccc(OC)c21,34,.,67*,-11,-38,67*,22,12
O=C(COc1cc2oc(=O)cc(-c3ccccc3)c2cc1Cl)NCc1ccccn1,5,-3,53,11,2,7,22,8
CCCCCCCNC1=CC(=O)CC(c2ccccc2)C1 (centres undefined),30,91*,59*,42,-17,52*,24,-38
CCOC(=O)C1CNc2cc(S(=O)(=O)CC)ccc2O1 (centres undefined),4,-1,3,-8,12,.,.,.
OC(CSc1ccccc1)CN1CCN(c2cccc(Cl)c2)CC1 (centres undefined),.,.,50,.,.,23,4,-37
COc1ccc(-c2cn(-c3ccc(Br)cc3)c3[n+]2CCS3)cc1,11,57,74*,33,-20,76*,24,61*
CCC(=O)N/C(N)=N/c1nc2ccccc2o1,-90,1,-63,-27,-96,.,.,.
Cc1ccc(NC(=O)C2CCN(S(=O)(=O)c3ccc(N4CCCC4=O)cc3)CC2)cc1Cl,24,122*,81*,29,6,84*,41*,8
COc1ccc(OC)c(NC(=O)COC(=O)COc2ccc(Nc3ccccc3)cc2)c1,-9,8,3,-6,-22,.,.,.
CN1CCN(NC(=O)c2ccc(Cl)s2)CC1,4,.,52,6,13,14,0,15
Cc1ccc2c(c1)c(C)cc[n+]2Cc1ccccc1,28,.,58*,0,-23,60*,30*,13
COc1cc(-c2noc(C)c2C(=O)N[C@@H](CO)Cc2ccccc2)cc(OC)c1OC,.,.,-1,.,.,.,.,.
C=CCOc1nc2c(c(=O)n(C)c(=O)n2C)n1Cc1ccc(Cl)cc1,23,61,72*,16,-84,61*,27*,23
